About 15 (0.006%) of roughly 240,000 compounds were called active. Calls follow the shape of the dose curve; as a rule, active = well fitted inhibition curve with a large enough effect; inconclusive = small, poorly fitted or top-dose-only effect, or effect the other way, or another doubt; inactive = no such curve, though single readings can be large or run the other way. These entries were drawn from the full list.
These compounds were tested against Lysosomal alpha-glucosidase (Homo sapiens) (UniProt P10253) (assay: qHTS Assay for Inhibitors and Activators of Human alpha-Glucosidase From Spleen Homogenate). Settings: 4-MU-alpha-glucoside fluorescence; series mostly up to 79.9 µM.
Excerpt: NIH Chemical Genomics Center [NCGC] NIH Molecular Libraries Probe Production Centers Network [MLPCN] MLPCN Grant: R03 MH084841-01 Assay Submitter (PI): Wei Zheng NCGC Assay Overview: Alpha-glucosidase is responsible for the hydrolysis of terminal, non-reducing 1,4-linked alpha-D-glucose residues, which releases alpha-D-glucose. It is a lysosomal hydrolase that is required for the degradation of a small percentage (1-3%) of cellular glycogen in humans. Deficiency of this enzyme results in glycogen-storage disease type II (GSDII), also referred to as Pompe disease, an autosomal recessive disorder. Structurally normal glycogen is accumulated in the lysosomes and cytoplasm in affected patients, primarily in muscle tissues. Excessive glycogen storage within lysosomes may interrupt normal functioning of other organelles and leads to cellular injury. In turn, this leads to enlargement and dysfunction of the entire organ involved (eg: cardiomyopathy and muscle weakness). It has been reported that the improper folding and trafficking of alpha-glucosidase resulting from genetic mutations may account for a significant number of Pompe patients. […] We optimized this alpha-glucosidase assay in 1536-well plate format for identification of novel small molecule inhibitors or activators with structures other than the sugar analogs in order to develop new pharmacological chaperones. In particular, this assay is directed towards discovering compounds active in a more natural setting, tissue homogenate, that may have been missed by screens of the purified enzyme under more stringent conditions.
NCGC Assay Protocol Summary: This is a fluorogenic enzyme assay with 4-methylumbelliferyl-alpha-D-glucopyranoside as the substrate and human spleen homogenate containing alpha-glucosidase as the enzyme preparation. Upon hydrolysis of this fluorogenic substrate, the resulting product, 4-methylumbelliferone (which excites at 365 nm and emits at 440 nm) can be detected by a fluorescence plate reader. Data were normalized to the controls for basal activity (without enzyme) and 100% activity (with enzyme). The AC50 values were determined from concentration-response data modeled with the standard Hill equation. Assay buffer: 50 mM citric acid (titrated with potassium phosphate to pH 5.0), 0.01% Tween-20 (pH 5.0 is an optimal condition for this enzyme assay) 1536-well assay protocol for the alpha-glucosidase from human spleen homogenate: (1) Add 2 ul/well spleen homogenate (1 ug) (2) Add 23 nL compounds in DMSO solution. The final titration was 0.5 nM to 58 uM. (3) Add 2 ul of substrate (1 mM final) (4) Incubate at 37 C for 40 min (5) Add 2 ul stop solution (1M NaOH and 1M Glycine mixture, pH 10) (6) Detect the assay plate in a ViewLux plate reader (PerkinElmer) with Ex=365 nm and Em=440nm. Keywords: Alpha-glucosidase, Pompe Disease, pharmacological chaperone, chaperone therapy, high throughput screening, alpha-glucosidase inhibitor, MLSMR, MLSCN, NIH Roadmap, qHTS and NCGC

outcome, inactive:
CSc1ccccc1N1CCN(CCCCCC(=O)NC2CCCc3ccccc32)CC1 (stereo unspecified)
CC[C@H](C)[C@H](NC(=O)[C@H](Cc1ccc(O)cc1)NC(=O)[C@@H](NC(=O)[C@H](CCCN=C(N)N)NC(=O)[C@@H](N)CC(=O)O)C(C)C)C(=O)N[C@@H](Cc1cnc[nH]1)C(=O)N1CCC[C@H]1C(=O)N[C@@H](Cc1ccccc1)C(=O)O
Cc1ccc2c(c1)C(c1ccccc1)N(C(=O)c1ccc(S(=O)(=O)N3CCOCC3)cc1)CC(=O)N2 (stereo unspecified)
COC(=O)[C@@]1(Cc2ccccc2)[C@H]2c3cc(C(=O)N(C)C)n(CCSCCO)c3C[C@H]2CN1C(=O)c1ccccc1
Cc1ccc(CNC(=O)C2(C(F)(F)F)C/C(=C\CCO)CCCO2)o1 (stereo unspecified)
O=C(c1cc(C(F)(F)F)cc(C(F)(F)F)c1)N1CCC2(CCCN(c3ccccn3)C2)CC1
CCCN1CCC(=O)N(C(CSc2ccc(OC)cc2)Cc2ccccc2)CC1 (stereo unspecified)
CCCCNC(=S)N/N=C1\CCCCc2ccccc21
C=CCCN(C(Cc1ccccc1)C(=O)OC)S(=O)(=O)c1cc(Br)ccc1Br (stereo unspecified)
Cc1ccccc1Nc1scc(-c2ccc(Br)cc2)[n+]1-c1ccccc1C
Cc1nc(C(=O)N2CCCC(C(=O)c3ccc(Cl)cc3)C2)cs1 (stereo unspecified)
CC1=CC(=C(C#N)c2nc3ccccc3s2)C=C(C)N1c1ccc(F)cc1F
Cc1cc(C(=O)OCC(=O)Nc2nccs2)c2ccccc2n1
O=C1NC(=Nc2ccc(Cl)cc2)SC1Cc1cccc(Cl)c1Cl (stereo unspecified)
Cc1ccc(S(=O)(=O)N(CC(=O)Nc2cccc([N+](=O)[O-])c2)Cc2ccc(Cl)cc2)cc1
COc1ccc(C2=Nc3cc(C)ccc3OC2)cc1
CCOC(=O)Cn1c(=O)sc2cccc(Cl)c21
CCN(CC)CCNC(=O)c1sc2ncn(CC(=O)Nc3ccc(C)c(Cl)c3)c(=O)c2c1C
Cc1cccc2c1-c1sc(C(=O)NCCCN3CCc4ccccc4C3)cc1CO2
O=C1/C(=C/c2coc3ccc(O)cc3c2=O)SC(=S)N1c1ccccc1
CC[C@H](C)[C@H](NC(=O)[C@H](CCCNC(=N)N)NC(=O)[C@H](CCCNC(=N)N)NC(=O)[C@H](CC(C)C)NC(=O)[C@H](Cc1ccccc1)NC(=O)CNC(=O)CNC(=O)[C@@H](N)Cc1ccc(O)cc1)C(=O)N[C@@H](CCCNC(=N)N)C(=O)N1CCC[C@H]1C(=O)N[C@@H](CCCCN)C(=O)N[C@@H](CC(C)C)C(=O)N[C@@H](CCCCN)C(=O)N[C@@H](Cc1c[nH]c2ccccc12)C(=O)N[C@@H](CC(=O)O)C(=O)N[C@@H](CC(N)=O)C(=O)N[C@@H](CCC(N)=O)C(=O)O
COc1ccc(-c2ccc(C3C4C=CCCC4(C)C(=O)N3Cc3ccccc3)c(F)c2)cc1OC (stereo unspecified)
Cc1ccc(-n2c(SCC(=O)N3c4ccccc4Sc4ccccc43)nnc2-c2ccncc2)cc1
BrC1C(Br)C(Br)C(Br)C(Br)C1Br (stereo unspecified)
CCCC(Cl)CCCC(Cl)CCC(Cl)CCC(Cl)CCC(Cl)CCCC(Cl)CCC (stereo unspecified)
O=C(NC(CC(=O)N1CCN(c2ccccc2)CC1)c1ccccc1)c1ccccc1Cl (stereo unspecified)
CC1(C)Cc2cccc(OCC(=O)N3CCN(c4ccc([N+](=O)[O-])cc4)CC3)c2O1
O=C1C2C(c3ccccc3)CC=CC2C(c2ccoc2)N1Cc1ccccc1 (stereo unspecified)
COC(=O)CCc1ccccc1S(=O)(=O)N(CCC(=O)OC)Cc1ccccc1
C=CCSC(CC)(CC)C(N)=O
C/C(=N\NC(=S)Nc1ccc(C)cc1)c1cc2ccccc2o1
O=C(OCC(COC(=O)c1ccccc1)(COC(=O)c1ccccc1)COC(=O)c1ccccc1)c1ccccc1
Nc1nc2c(ncn2[C@@H]2O[C@H](COP(=O)(O)OP(=O)(O)OP(=O)(O)O)[C@@H](O)C2O)c(=O)[nH]1 (stereo partly specified)
C[C@H]1CCC[C@@]2(C)CCCC[C@]12O
CCC(C(=O)Nc1ccc(C(C)C)cc1)c1ccccc1 (stereo unspecified)
COc1ccc(C2/C=C\CN(C(=O)c3ccc(C)cc3)C(Cc3ccccc3)C(=O)N2Cc2ccc(F)cc2)cc1 (stereo unspecified)
CC(C)CC(COCc1ccc(Cl)cc1)N1CCN(C(=O)c2ccc(C(F)(F)F)cc2)CCC1=O (stereo unspecified)
COc1ccc(C(CCN2CCOCC2)c2c(OC)cc(OC)c3c2OC(=O)CC3c2ccc(OC)cc2)cc1 (stereo unspecified)
Cc1ccc(Nc2nc(C)cc(C)c2C(N)=O)cc1
O=C(CN1C(=O)NC(Cc2ccccc2)(Cc2ccccc2)C1=O)NCC1CCCCC1
C=C1CCN(C(CC(C)C)C(=O)NCc2cc(OC)c(OC)c(OC)c2)S(=O)(=O)c2ccccc21 (stereo unspecified)
CCOC(=O)C(=CNNc1ccsc1C(=O)OC)C(=O)OCC
CCCCN(CC)CCNC(=O)CCNC(=O)Cn1ccc2ccccc2c1=O
O=C(CCCc1ccccc1)NCc1ccccc1
COC(=O)c1c(C)[nH]c(C(=O)/C=C/c2ccc(Cl)cc2)c1C
O=c1ccn([C@@H]2O[C@H](COP(=O)(O)OP(=O)(O)OP(=O)(O)O)[C@@H](O)[C@H]2O)c(=O)[nH]1
COCOc1cc(OC)ccc1C(=O)/C=C/c1ccc([N+](=O)[O-])cc1
CC(C)CO
CC(=O)Nc1ccc(S(=O)(=O)N2N=NC3C2C2CC4C3(CN(C(=O)OC(C)(C)C)S4(=O)=O)O2)cc1 (stereo unspecified)
O=C(CCN1CCCCC1)N=Nc1c(O)[nH]c2ccccc12
CC(=O)OCC(NC(=O)C(Cc1ccccc1)NC(=O)OC(C)(C)C)C1OC(n2ccc(=O)[nH]c2=O)C(OC(C)=O)C1OC(C)=O (stereo unspecified)
COc1ccc(NC(=O)c2sc(N3CCOCC3)nc2-c2ccccc2)c(OC)c1
S=C(NNC(=S)NC1CC2CCC1C2)NC1CC2C=CC1C2 (stereo unspecified)
O=S(O)S(=O)(=O)O
COc1ccc(-c2ccc(OC)c(C3C4C=CCC(C)C4C(=O)N3Cc3ccccc3)c2)cc1C (stereo unspecified)
COC(=O)c1ccc([C@@H](O)[C@H](C)C(=O)CC(=O)OC(C)(C)C)cc1
O=C(Cc1c[nH]c2ccccc12)N/N=C/c1cccc(F)c1
CCN(CC)CCNCc1ccc(OCc2ccc(Cl)nc2)c(OC)c1
N#CC1=C(N)Oc2[nH]c(=S)[nH]c(=O)c2C12C(=O)Nc1ccccc12 (stereo unspecified)
C/C(=N\NC(=O)c1cc2c(s1)CCC(C)C2)c1cccnc1 (stereo unspecified)
O=C(Nc1cccc(CCc2ccccn2)c1)c1ccc(Cl)cc1
C=C1/C(=C\C=C2\CCCC3(C)C2CCC3C(C)/C=C/C(O)C2CC2)CC(O)CC1O (stereo unspecified)
Clc1ccc(C2=CSC3=Nc4cccc5cccc(c45)N23)cc1
CCOc1ccc(CN2CCN(Cc3ccc(C)o3)CC2CCO)cc1 (stereo unspecified)
COc1ccc(NC(C(=O)Nc2cccc(C(C)=O)c2)c2ccccc2)cc1 (stereo unspecified)
N#CCC(=O)N/N=C/c1ccc(SCC(=O)Nc2ccccc2)o1
O=C(O)c1ccc(/C=C2/SC(=S)N(c3cccc(C(F)(F)F)c3)C2=O)cc1
O=c1cc(-c2ccc(O)cc2)oc2c(-c3cc(-c4cc(=O)c5c(O)cc(O)cc5o4)ccc3O)c(O)ccc12
COc1ccc([N+](=O)[O-])cc1NC(=O)C(C)OC(=O)C1c2ccccc2Oc2ccccc21 (stereo unspecified)
Cc1cc(C)nc(NS(=O)(=O)c2ccc(N/C=C\C(=O)c3cccs3)cc2)n1
CC(=O)N1CC[n+]2c(-c3ccc([N+](=O)[O-])cc3)csc21
